Hits are enriched below; roughly 27% of the tested compounds scored in any of these assays.
CYP2C9 activ: activators of human CYP2C9. P11712. hit rate 1.4% among 96,000. activation factor at 5 µM. AID 1024. recombinant CYP2C9, luciferin-H conversion, luminescence; active compounds read high; factor 1 = untreated enzyme, 0 = blocked;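 active = activation factor of 2 or more for CYP2C9 at a 5 µM dose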;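 also: 0 = sulfaphenazole-blocked wells and 1 = vehicle-only wells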
Target sequence (P11712 whole entry, looked up): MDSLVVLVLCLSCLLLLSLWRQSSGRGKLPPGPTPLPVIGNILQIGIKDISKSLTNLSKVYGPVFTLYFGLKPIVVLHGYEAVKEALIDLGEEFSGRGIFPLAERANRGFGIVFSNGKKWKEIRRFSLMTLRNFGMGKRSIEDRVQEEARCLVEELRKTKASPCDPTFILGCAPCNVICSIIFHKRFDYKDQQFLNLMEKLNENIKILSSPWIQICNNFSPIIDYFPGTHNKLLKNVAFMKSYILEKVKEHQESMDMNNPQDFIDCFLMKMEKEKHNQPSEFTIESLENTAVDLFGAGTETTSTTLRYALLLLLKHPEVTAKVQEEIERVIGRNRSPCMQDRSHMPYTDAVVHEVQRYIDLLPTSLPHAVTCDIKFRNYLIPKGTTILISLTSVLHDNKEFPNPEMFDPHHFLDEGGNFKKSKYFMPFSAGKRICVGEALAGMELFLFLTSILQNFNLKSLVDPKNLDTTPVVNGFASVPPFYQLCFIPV
sEH inhibitor: inhibitors of human soluble epoxide hydrolase | inhibition, % at 2 µM | recombinant human sEH enzymatic activity assay | hit rate 0.34% among 91,000; in the data active = inhibition above about 80%
CYP2C19 inhib: human CYP2C19 inhibition | P33261 | CYP2C19 Supersomes, luciferin-H EGE luminescence, 30 min | inhibition, % at 5 µM | hit rate 21% among 96,000;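 active = CYP2C19 inhibition above a set limit at 5 µM in the primary screen, cut at about 50% in these data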;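 also: plate controls were negative control wells for no effect and 2.5 mM tranylcypromine positive control for full effect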
CYP2C19 activ: activators of human cytochrome P450 2C19 | P33261 | recombinant CYP2C19, luciferin-H EGE luminescence; active compounds read high; 0 = fully inhibited enzyme, 1 = untreated enzyme | activation factor at 5 µM | 96,000 tested, under 10 active;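 active = activation factor of at least 2 at 5 µM in the primary screen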;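 also: 0 = wells with 2.5 mM tranylcypromine and 1 = vehicle-only wells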
CYP2C9 inh: human CYP2C9 inhibition. P11712. CYP2C9 Supersomes, luciferin-H conversion, luminescence. inhibition, % at 5 µM. hit rate 20% among 96,000. AID 777;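 active = blocking of liver enzyme CYP2C9 beyond about 50% at 5 µM, limit read from the data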
sEH act: increases human soluble epoxide hydrolase activity. P34913. purified human sEH enzymatic activity, activator screen. activation, % at 2 µM. hit rate 0.04% among 91,000. AID 717; in the data active = activation above about 37%
* hit, by the source's call; . = no result shown.

SMILES	CYP2C9 activ	sEH inhibitor	CYP2C19 inhib	CYP2C19 activ	CYP2C9 inh	sEH act
CC(=O)Nc1ccc(OC(=O)N(C)c2ccccc2)cc1	0.9	-6.8	12.0	0.9	5.1	7.0
CC(C)CCn1c(N)c(C(=O)OCC2CCCO2)c2nc3ccccc3nc21 (stereo unspecified)	0.2	-6.5	63.1*	0.4	84.5*	5.1
CCOC(=O)C1=C(N)Oc2cc(C)oc(=O)c2C12C(=O)N1c3c(cccc32)C(C)=CC1(C)C (stereo unspecified)	0.8	9.2	53.3*	0.5	16.2	-6.7
COC(=O)c1cc(C(O)(C(=O)OC)C(F)(F)F)c(/N=C/N(C)C)s1 (stereo unspecified)	0.3	-14.1	83.4*	0.2	73.4*	13.7
O=C1NCCN2CCCC12 (stereo unspecified)	1.1	.	-10.3	1.1	-7.9	.
C1CNC2NCCNC2N1 (stereo unspecified)	1.2	-13.6	-22.8	1.2	-20.8	15.1
CCOC(=O)c1c(N)n(CCCOC(=O)c2ccco2)c2nc3ccccc3nc12	0.1	-11.4	66.1*	0.3	86.5*	12.7
O=C(c1cc2c(s1)CCCC2)N1CCC2(CC1)OCCO2	0.7	-2.1	91.6*	0.1	30.2	2.7
COc1ccc(Oc2cc(NC(=O)c3nn(C)cc3[N+](=O)[O-])cc([N+](=O)[O-])c2)cc1	0.1	6.0	65.5*	0.3	90.7*	-4.7
COc1ccccc1N1CCN(Cc2c(F)cccc2F)CC1	0.8	-6.4	58.2*	0.4	23.2	9.2
CC(=NCc1cccnc1)c1c(O)n(-c2ccc(C)cc2)c(=O)[nH]c1=O	0.9	-12.3	22.1	0.8	12.7	11.2
CCCCN1C(=O)NC(=O)C2(Cc3c(nc4c(C)cccn4c3=O)N3CCc4ccccc4C32)C1=O (stereo unspecified)	0.1	5.3	76.9*	0.2	88.8*	-5.8
O=C(C1CC(c2ccc(Cl)c(Cl)c2)=NO1)N1CCC2(CC1)OCCO2 (stereo unspecified)	1.8	-9.5	95.7*	0	-84.2	15.1
COc1ccc(CCNCc2ccc(OC)c(OC)c2OC)cc1	0.9	-6.7	62.5*	0.4	8.3	6.9
Cc1ccccc1-n1c(C)nc2sccc2c1=O	1	3.5	53.3*	0.5	4.9	-1.8
CCC(=NCc1ccco1)c1c(O)n(C2CCCCC2)c(=O)[nH]c1=O	0.5	-8.1	96.0*	0	51.1*	9.9
O=C1NC(=O)N(CCNc2ncc(C(F)(F)F)cc2Cl)C(=O)C1/C=N/OCc1c(F)cccc1Cl (stereo unspecified)	0.5	-3.8	18.8	0.8	48.1	4.8
CCCCOCCCn1c(N)c(C(=O)OCCOC)c2nc3ccccc3nc21	0.5	.	37.6	0.6	51.8*	.
Cc1ccc(Cl)cc1N1CCN(CCN)CC1	0.7	16.5	58.9*	0.4	34.7	-14.4
CC1CCC(C(=O)NC(C(=O)N2CCC3(CC2)OCCO3)C(C)C)CC1 (stereo unspecified)	0.9	-3.6	15.9	0.8	11.7	0.1
O=C1NC(=O)C2(Cc3c(nc4ccccn4c3=O)N3CCCCCC32)C(=O)N1Cc1ccccc1 (stereo unspecified)	0.1	5.0	72.8*	0.3	89.3*	-4.4
CCN1CCN(Cc2cc(Br)cc(Br)c2O)CC1	0.9	-3.8	60.5*	0.4	9.0	2.0
CC(C)(C)N1Cc2ccccc2C1=N	0.6	6.4	-3.5	1	37.5	-3.6
CCOC(=O)C(O)(c1ccc(N(C)C(=O)COc2ccccc2)cc1)C(F)(F)F (stereo unspecified)	.	-3.9	.	.	.	1.8
c1ccc2c(CCNC3=NCCC3)c[nH]c2c1	1	6.8	3.0	1	-2.6	-6.4
SMILES	CYP2C9 activ	sEH inhibitor	CYP2C19 inhib	CYP2C19 activ	CYP2C9 inh	sEH act
CCCCn1c(N)c(C(=O)OCC2CCCO2)c2nc3ccccc3nc21 (stereo unspecified)	0.3	-18.2	68.1*	0.3	73.7*	17.0
CC1CCC/C=C/C2CC(O)CC2C(O)/C=C/C(=O)O1 (stereo unspecified)	1.1	5.2	11.1	0.9	-11.4	-4.9
COc1ccc(CCC(=O)N2CCC3(CC2)OCCO3)cc1	0.9	-2.1	75.4*	0.2	6.3	3.5
O=c1[nH]c(=O)n(CCC2=CCCCC2)c(O)c1C=Nc1cccc(F)c1	1.1	-3.2	5.4	0.9	-11.8	5.1
CCOC(=O)C(O)(c1ccc(NC(=O)NC2CCCCC2)cc1)C(F)(F)F (stereo unspecified)	0.4	95.0*	80.4*	0.2	59.4*	-94.9
Cc1ccc(OCC(=O)N2CCN(C)CC2)c(Br)c1	1.1	8.3	10.2	0.9	-13.1	-4.7
O=C(C1CCC(=O)N1Cc1ccc(F)cc1)N1CCC2(CC1)OCCO2 (stereo unspecified)	0.8	-24.0	27.1	0.7	19.3	20.8
C[C@H]1CCC[C@H](O)CCCCCc2cc(O)cc(O)c2C(=O)O1	0.6	0.1	81.0*	0.2	44.1	1.6
Cn1c(=O)n(CC(=O)N2CCC3(CC2)OCCO3)c(=O)c2ccccc21	1.1	.	33.5	0.7	-5.9	.
O=C(Cc1ccccc1)N1CCN(Cc2cccnc2)CC1	1	-6.1	75.5*	0.2	-1.3	4.3
CCCCn1c(O)c(C(CC)=NCc2ccc3c(c2)OCO3)c(=O)[nH]c1=O	0.2	-9.8	74.2*	0.3	82.1*	8.4
CCn1c(O)c(C=NCc2cccs2)c(=O)[nH]c1=O	1.1	-25.8	-3.8	1	-6.7	23.6
COc1ccc(N2C(=O)NC(=O)C(CCc3ccncc3)(CCc3ccncc3)C2=O)cc1	.	11.3	.	.	.	-11.6
Cn1c(O)c(C(=O)c2ccccc2F)c(=O)n(C)c1=O	0.7	-1.9	-1.0	1	30.8	3.3
COc1ccc(Nc2ncc(C(=O)N3CCC4(CC3)OCCO4)c3ccccc23)cc1	0.9	.	22.9	0.8	13.9	.
COc1ccc2c(c1OC)C(=O)OC2c1c(O)n(Cc2ccc(F)cc2)c(=O)[nH]c1=O (stereo unspecified)	0.7	.	0.2	1	28.2	.
COc1ccc(CN2CC3CC(C2)c2cccc(=O)n2C3)cc1OC (stereo unspecified)	1	.	-4.3	1	-0.1	.
C=CCn1c(O)c(C(CC)=NCc2cc(OC)cc(OC)c2)c(=O)[nH]c1=O	0	5.3	46.1	0.5	95.1*	-6.8
O=C(c1cc(S(=O)(=O)N2CCCCC2)ccc1F)N1CCC2(CC1)OCCO2	0.8	-5.1	2.8	1	22.0	4.6
O=c1c2ccccc2nc(-c2cccs2)n1-c1ccccc1	0.7	1.9	21.8	0.8	33.1	0.9
CCOP(=O)(OCC)C(NC(=O)c1ccc(Cl)cc1)=C(Cl)Cl	1	3.1	63.9*	0.4	1.1	-1.2
O=c1c2ccccc2nc(-c2ccco2)n1-c1ccncc1	1	-10.5	1.3	1	0.5	11.9
c1ccc(CN2CCN(Cc3ccc4c(c3)OCCO4)CC2)cc1	1	10.3	-2.0	1	0.3	-9.6
COc1ccc(CCN(C)Cc2c(F)cccc2F)cc1OC	0.9	1.6	80.4*	0.2	14.3	-2.9
O=c1c2ccccc2nc(-c2ccoc2)n1-c1ccccc1	0.9	3.2	-5.2	1.1	12.9	-1.8
O=C(c1ccc(Cl)cc1)C12CN3CN(CN(C3)C1)C2	0.5	4.0	-4.9	1	47.9	-4.4
COCCOC(=O)c1c(N)n(Cc2ccc(OC)cc2)c2nc3ccccc3nc12	0.2	.	64.0*	0.4	83.4*	.
